We go through 13 compounds from PubChem BioAssay (NCI).

The panel holds about 83,000 compounds, 20% with a hit somewhere; the sample as a whole holds those more often.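 In brief: 96-well plates, 48 h treatment, single concentration, percent growth endpoint.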 Values without a mark were called inactive. Calls of active or inactive are those of the source. The calls were made as follows: active = growth percent below 10; inactive = the rest.

Holding throughout (assay): NCI-60 one-dose screen, 48 h (100 = growth as untreated, 0 = no growth, -100 = all killed)
Common to all, as to conditions: 10 µM unless noted

The subject of experiment [1] is NCI-H23 lung.
Experiment [2] relates to NCI-H226 lung.
The test system of experiment [3] is NCI-H322M lung.
Experiment [4] has as its system HOP-62 NSCLC.
For experiment [5], the system named is NCI-H460 lung.
Experiment [6] has as its system HOP-92 NSCLC.
Experiment [7] deals with NCI-H522 lung.
The subject of experiment [8] is A549/ATCC NSCLC.
For experiment [9], the system named is 786-0 renal.
The test system of experiment [10] is COLO 205 colon.

`CCCOc1cc2ccccc2cc1C(=O)Nc1nc(NC)c2c(ccc3nccc32)[nH]1`: the growth in experiment [1] was -64.8% (active); in experiment [2], -59.3% (active); in experiment [3], -65.9% (active); in experiment [4], -73.1% (active); in [5] it was -78.3% (active); in [6], -61.2% (active). Also, the growth in experiment [7] was -74.5% (active); in experiment [8] it was -74.8% (active); in experiment [9] it was -72.9% (active); in [10], -76.2% (active).

`COc1cc2c(cc1-c1c(C)noc1C)ncc1nc(C3CCC(F)(F)CC3)n([C@H](C)COC(F)F)c12`: the growth in experiment [1] was 60.1%; in experiment [2] it was 51.1%; in [3], 42.6%; in [4], 36.9%; in experiment [5], 56.4%; in experiment [6], 32%. In addition, the growth is 30.3% in [7], 40% in experiment [8], 46.9% in experiment [9] and 25.1% in [10].

As to `CCn1c(Cc2ccccc2Nc2c(Cl)cccc2Cl)nnc1SCC(=O)NN1C(=O)/C(=C/c2cc(OC)c(O)c(OC)c2)SC1=S`, the growth in experiment [1] is 48.3%; in [2], 40.7%; in experiment [3], 42.2%; in experiment [4] it was 29.9%; in experiment [5], 22.1%; in experiment [6] it was 11.1%. For the same compound, the growth in [7] was -1.58% (active); in experiment [8], 60.9%; in [9], 26.3%; in experiment [10], 44.9%.

`O=C(N=Nc1c(O)[nH]c2ccc(Br)cc12)c1cc(-c2ccccc2)on1`: the growth was 96.9% in [1]; 99.8% in [2]; 108% in experiment [3]; 102% in experiment [4]; 101% in experiment [5]; 96.8% in [6]. The growth was 85% in [7], 103% in experiment [8], 105% in experiment [9] and 125% in [10].

In the case of `COc1ccc(-c2nnc(SCC(=O)c3ccc(Cl)cc3)o2)cc1`, the growth was 93.9% in [1]; 103% in experiment [2]; 108% in experiment [3]; 95.7% in experiment [4]; 110% in experiment [5]; 105% in experiment [6]. Further, the growth is 76.3% in experiment [7], 92% in experiment [8], 96.9% in experiment [9] and 112% in [10].

`COc1cccc2c1C(=O)c1c(O)c3c(c(O)c1C2=O)C[C@](O)(C(=O)CO)C[C@H]3O[C@@H]1C[C@@H](NC(=O)CCCCCN(C)C2(c3ccc(F)cc3)CC3CCC2C3)[C@H](O)[C@@H](C)O1` (stereo not given in full): the growth in experiment [1] was 40.8%; in experiment [2] it was 59.3%; in experiment [3] it was 53.7%; in [4], 46.9%; in experiment [5], -84.2% (active); in [6] it was 51.6%. Moreover, the growth was -83.1% (active) in experiment [7], 19.7% in [8], -92.7% (active) in experiment [9] and -63.7% (active) in experiment [10].

Turning to `C=C1c2nc3ccccc3n2C=C(c2ccc(OC)cc2)N1Cc1ccccc1`, the growth in experiment [1] is 81.3%; in experiment [2] it was 102%; in [3], 102%; in [4], 136%; in [5], 90.8%; in [6], 95.9%. In addition, the growth in [7] is 64.5%; in [8], 96%; in [9], 83.6%; in experiment [10], 92.8%.

Consider `CNc1ccc(-c2cc(=O)oc3ccc(Cl)cc23)cc1`, for which the growth in experiment [1] is 18.5%; in [2], 48.1%; in experiment [3] it was 54.4%; in experiment [4] it was 26.2%; in [5], 6.78% (active); in experiment [6], 37.3%. Also, the growth in [7] is -25.3% (active); in experiment [8], 10.1%; in experiment [9] it was 37.3%; in experiment [10] it was -15.1% (active).

For the compound `N#Cc1cnn(-c2nc3c(Cl)cccc3s2)c1N`, the growth is 82.6% in experiment [1]; 76.2% in experiment [2]; 95% in experiment [3]; 81.3% in experiment [4]; 73.4% in experiment [5]; 38.8% in experiment [6]. Further, the growth is 67.7% in [7], 83.6% in [8], 89.4% in [9] and 92.3% in experiment [10].

Turning to `O=c1oc2c(C(F)(F)F)cccc2cc1-c1csc(Nc2ccc(OCCF)cc2)n1`, the growth was 24.2% in experiment [1]; 17.3% in [2]; 31% in [3]; 22.5% in [4]; 4.07% (active) in experiment [5]; 27.4% in experiment [6]. Also, the growth in experiment [7] was -42.9% (active); in experiment [8], 18.1%; in experiment [9] it was 9.77% (active); in [10] it was -71.8% (active).

`CCOC(=O)c1c(C)oc2ncnc(N3CCN(C(=O)COc4ccc(SC)cc4)CC3)c12`: the growth is 93.9% in experiment [1]; 83.3% in experiment [2]; 99.3% in [3]; 86.4% in [4]; 98.7% in [5]; 78.9% in experiment [6]. Further, the growth in [7] is 74.9%; in experiment [8], 90.2%; in experiment [9], 95.8%; in experiment [10] it was 98%.

For `N#Cc1c(-c2ccc(Cl)cc2)nc(NN=Cc2ccco2)nc1N1CCOCC1`, the growth is 70.8% in [1]; 70.8% in [2]; 69.4% in experiment [3]; 66.4% in [4]; 68.2% in experiment [5]; 40.6% in experiment [6]. Besides, the growth was 62.3% in experiment [7], 78.9% in experiment [8], 74% in experiment [9] and 75.2% in experiment [10].

As for `OCCNc1nccc(N2CCN(c3ccnc4cc(Cl)ccc34)CC2)n1`, the growth in [1] was 80.5%; in experiment [2] it was 92.2%; in experiment [3], 84.2%; in [4] it was 56.3%; in experiment [5], 96.8%; in [6], 88.7%. The growth is 65.2% in [7], 80.6% in experiment [8], 92.8% in [9] and 65.6% in [10].
